Assay results: the supplement of paper PMC13380429
Counter-ions that a name gives are not always drawn.

Test system: Vero E6 infected with SARS-CoV-2
Assay: inhibition of SARS-CoV-2 cytopathic effect; higher = more antiviral protection, active = above 15
Conditions: 48 h

| SMILES | inhibition of SARS-CoV-2 cytopathic effect (1 nM) | inhibition of SARS-CoV-2 cytopathic effect (8.33 nM) | inhibition of SARS-CoV-2 cytopathic effect (100 nM) | inhibition of SARS-CoV-2 cytopathic effect (833.33 nM) | inhibition of SARS-CoV-2 cytopathic effect (10000 nM) |
| --- | --- | --- | --- | --- | --- |
| COc1ccc(C(=O)N2CCCc3cc(C4=NNC(=O)SC4C)ccc32)cc1OC (stereo not given) | -1.28% (inactive) | 2.27% (inactive) | 0.07% (inactive) | 0.74% (inactive) | 4.36% (inactive) |
| CCOC(=O)[C@]12CC1/C(=N\O)c1ccccc1O2 (stereo not given in full) | 1.49% (inactive) | -0.95% (inactive) | -1.19% (inactive) | -3.34% (inactive) | -1.39% (inactive) |
| NC(=O)CN1C=CCC(C(N)=O)=C1 [caricotamide] | 0.48% (inactive) | 2.71% (inactive) | 1.14% (inactive) | -1.91% (inactive) | 0.44% (inactive) |
| COc1c(C)c(C(=O)c2ccc(N)c(C(=O)O)c2)n2ccccc12 | -2.54% (inactive) | 1.8% (inactive) | 0.21% (inactive) | -1.06% (inactive) | -1.34% (inactive) |
| CCOC1O[C@H]([C@@H](COCc2ccccc2)OCc2ccccc2)[C@H](OCc2ccccc2)[C@H]1O (stereo not given in full) [tribenoside] | -7.21% (inactive) | -1.54% (inactive) | -0.86% (inactive) | 0.08% (inactive) | 1.9% (inactive) |
| C[C@@H]1CC[C@H]2C(C)(C)[C@H]3C[C@@]12CC[C@@]3(C)O [cedrol] | -1.18% (inactive) | -3.1% (inactive) | -1.28% (inactive) | -1.1% (inactive) | -1.09% (inactive) |
| CN(C)C/C=C/C(=O)Nc1ccc(C(=O)Nc2cccc(Nc3ncc(Cl)c(-c4c[nH]c5ccccc45)n3)c2)cc1 | -0.79% (inactive) | -1.41% (inactive) | -1.48% (inactive) | -2.92% (inactive) | -8.5% (inactive) |
| CN1CCN(c2ccc3nc(-c4c(N)c5c(F)cccc5[nH]c4=O)[nH]c3c2)CC1 [dovitinib] | 1.8% (inactive) | 0.97% (inactive) | 0.34% (inactive) | -1.8% (inactive) | -0.5% (inactive) |
| O=C(Nc1cc(C(F)(F)F)cc(C(F)(F)F)c1)c1cc(Cl)ccc1O [IKK-2-inhibitor-V] | -4.92% (inactive) | -2.65% (inactive) | 1.55% (inactive) | 10.7% (inactive) | 4.63% (inactive) |
| CCN1CCCC(OC(=O)C(c2ccccc2)c2ccccc2)C1 (stereo not given) [piperidolate] | -8.23% (inactive) | -7.13% (inactive) | -7.85% (inactive) | -6.63% (inactive) | -10.7% (inactive) |
| CC(=O)NNC(=O)N1Cc2ccccc2Oc2ccc(Cl)cc21 | -0.04% (inactive) | 1.22% (inactive) | -0.93% (inactive) | -0.99% (inactive) | -2.14% (inactive) |
| CC(=O)NCCCCCC(=O)O [acexamic-acid] | 1.78% (inactive) | 1.59% (inactive) | 0.61% (inactive) | 0.94% (inactive) | 0.09% (inactive) |
| O=C(O)c1ccc(-n2nc(-c3ccccc3O)nc2-c2ccccc2O)cc1 [deferasirox] | -0.67% (inactive) | -4.22% (inactive) | -1.32% (inactive) | -1.58% (inactive) | 0.43% (inactive) |
| O=S(=O)(NCC1CC1)c1ccc(Nc2nccc(N3CCCc4cc(O)ccc43)n2)cc1 [pyrintegrin] | 2.46% (inactive) | 5.45% (inactive) | 4.41% (inactive) | 14.1% (inactive) | 36% (active) |
| O=c1[nH]c2ccccc2n1CCCN1CCC(n2c(=O)[nH]c3cc(Cl)ccc32)CC1 [domperidone] | 0.36% (inactive) | -0.12% (inactive) | 1.41% (inactive) | 2.23% (inactive) | -3.31% (inactive) |
| CN1C(=O)C(N2CCCCC2)S/C1=C\C(=O)O (stereo not given) [ozolinone] | -4.09% (inactive) | 0.03% (inactive) | 4.18% (inactive) | 0.02% (inactive) | -0.02% (inactive) |
| CC1Nc2ccc(Cl)cc2S(=O)(=O)N1 (stereo not given) | 0.09% (inactive) | 1.51% (inactive) | -2.37% (inactive) | 1.75% (inactive) | 2.76% (inactive) |
| C=C1C(=O)O[C@@H]2C[C@@]3(C)CCC[C@H](C)C3=C[C@H]12 [alantolactone] | -2.07% (inactive) | -0.06% (inactive) | -2.01% (inactive) | 1.03% (inactive) | 12.6% (inactive) |
| Cc1cc(-c2ccc(/N=N/c3ccc4c(S(=O)(=O)O)cc(S(=O)(=O)O)c(N)c4c3O)c(C)c2)ccc1/N=N/c1ccc2c(S(=O)(=O)O)cc(S(=O)(=O)O)c(N)c2c1O [evans-blue] | -1.16% (inactive) | -4.89% (inactive) | 2.16% (inactive) | -0.35% (inactive) | -17.6% (inactive) |
| CC[C@@H](c1ccc(F)c(F)c1)n1c(C(=O)OC)c(-c2ccno2)[nH]c1=S | 1.31% (inactive) | 2.77% (inactive) | 1.18% (inactive) | 1.19% (inactive) | -0.12% (inactive) |

| SMILES | inhibition of SARS-CoV-2 cytopathic effect (1 nM) | inhibition of SARS-CoV-2 cytopathic effect (8.33 nM) | inhibition of SARS-CoV-2 cytopathic effect (100 nM) | inhibition of SARS-CoV-2 cytopathic effect (833.33 nM) | inhibition of SARS-CoV-2 cytopathic effect (10000 nM) |
| --- | --- | --- | --- | --- | --- |
| CCC[C@@H]1CC(=O)N([C@@H](CC)C(N)=O)C1 [Brivaracetam] | -0.93% (inactive) | -1.72% (inactive) | -2.91% (inactive) | -2.52% (inactive) | 1.45% (inactive) |
| COc1ccccc1OC(=O)C(C)c1ccc(CC(C)C)cc1 (stereo not given) [metoxibutropate] | -3.38% (inactive) | -2.87% (inactive) | -1.26% (inactive) | -1.98% (inactive) | -3.16% (inactive) |
| N#Cc1c(N)nc(SCC(N)=O)c(C#N)c1-c1ccc(OCC2CC2)cc1 | 4.36% (inactive) | 2.85% (inactive) | 2.51% (inactive) | 10.1% (inactive) | 12.1% (inactive) |
| COc1cccc2c1C(=O)c1c(O)c3c(c(O)c1C2=O)C[C@@](O)(C(=O)CO)C[C@@H]3O[C@H]1C[C@H](N)[C@@H](O)[C@H](C)O1 [Epirubicin Hydrochloride] | 1.23% (inactive) | 1.09% (inactive) | 0.605% (inactive) | 1.46% (inactive) | -4.63% (inactive) |
| c1ccc([C@H]2CNCc3ccccc32)cc1 [4-phenyl-1,2,3,4-tetrahydroisoquinoline] | -0.57% (inactive) | 5.18% (inactive) | 3.96% (inactive) | 8.92% (inactive) | 3% (inactive) |
| COC(=O)/C=C/C(=O)OCCN1C(=O)CCC1=O [diroximel-fumarate] | -3.18% (inactive) | -0.95% (inactive) | -3.4% (inactive) | -1.82% (inactive) | 11.3% (inactive) |
| CC(C)(C)NC[C@H](O)COc1cccc2c1CCCC2=O [levobunolol] | -6.66% (inactive) | -1.55% (inactive) | -0.235% (inactive) | 2.58% (inactive) | 2.67% (inactive) |
| Cc1cccc(-c2nn3c(c2-c2ccnc4ccc(C(N)=O)cc24)CCC3)n1 | 0.85% (inactive) | -0.43% (inactive) | -0.97% (inactive) | -0.85% (inactive) | -1.59% (inactive) |
| NC(=O)[C@H]1CCS[C@@H]2C[C@]3(CCCN3C(=O)Cc3ccc(NC(=O)COc4ccc(Cl)cc4Cl)cc3)C(=O)N12 | 0.49% (inactive) | 0.01% (inactive) | 1.37% (inactive) | 0.74% (inactive) | -6.32% (inactive) |
| C(=C\c1ccccc1)/CN1CCN(CCOC(c2ccccc2)c2ccccc2)CC1 | -2.82% (inactive) | 0.59% (inactive) | -0.97% (inactive) | 0.92% (inactive) | 4.63% (inactive) |
| COc1cc(NC(=O)c2cccc(-n3cc(NC(=O)Nc4cccc(C)c4)cn3)c2)cc(OC)c1OC | -0.97% (inactive) | -0.75% (inactive) | 2.66% (inactive) | 0.39% (inactive) | -0.61% (inactive) |
| CC(C)(C)CC(C)(C)c1cc(Cc2cc(C(C)(C)CC(C)(C)C)cc(-n3nc4ccccc4n3)c2O)c(O)c(-n2nc3ccccc3n2)c1 [bisoctrizole] | 0.77% (inactive) | 2.98% (inactive) | 2.99% (inactive) | 1.93% (inactive) | 3.96% (inactive) |
| Nc1nc2[nH]cnc2c(=S)[nH]1 [thioguanine] | -0.56% (inactive) | -0.26% (inactive) | 1.4% (inactive) | 2.65% (inactive) | 5.44% (inactive) |
| CC(C)(C(=O)O)c1ccc(C(O)CCCN2CCC(C(O)(c3ccccc3)c3ccccc3)CC2)cc1 (stereo not given) [fexofenadine] | 0.81% (inactive) | -0.73% (inactive) | -0.49% (inactive) | 1.17% (inactive) | 2.18% (inactive) |
| COc1ccc(-c2ccc3ncc4c(c3c2)n(-c2ccc(N3CCNCC3)c(C(F)(F)F)c2)c(=O)n4C)cn1 | 0.99% (inactive) | 2.5% (inactive) | -0.69% (inactive) | -8.37% (inactive) | -23.9% (inactive) |
| COc1cc(C[C@@H]2NCCc3cc(O)c(O)cc32)cc(OC)c1OC [trimethoquinol] | 0.9% (inactive) | 0.73% (inactive) | 1.88% (inactive) | 0.62% (inactive) | -5.45% (inactive) |
| C[N+]12CCCCC1CCC(=C(c1cccs1)c1cccs1)C2 (stereo not given) [tiquizium] | -3.91% (inactive) | -0.22% (inactive) | 2.71% (inactive) | -2.14% (inactive) | -3.03% (inactive) |
| Clc1ccc(CSC(Cn2ccnc2)c2ccc(Cl)cc2Cl)cc1 (stereo not given) [sulconazole] | -1.13% (inactive) | 2.09% (inactive) | 0.76% (inactive) | -1.38% (inactive) | -0.46% (inactive) |
| Cc1ccc(NC(=O)c2cccc(C(C)(C)C#N)c2)cc1Nc1ccc2ncn(C)c(=O)c2c1 | 1.24% (inactive) | 2.77% (inactive) | -0.67% (inactive) | -2.75% (inactive) | -1.17% (inactive) |
